Screening data from PubChem BioAssay.
CYP2C19 inhib: blockers of cytochrome P450 2C19 activity – biochemical, luminescence, ADME assay, primary screen; P33261; CYP2C19 Supersomes, luciferin-H EGE luminescence, 30 min; inhibition, % at 5 µM; hit rate 21% among 96,000; AID 778, 2007;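 active = CYP2C19 inhibition above a set limit at 5 µM in the primary screen, cut at about 50% in these data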;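 note: plate controls were negative control wells for no effect and 2.5 mM tranylcypromine positive control for full effect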
Target sequence (P33261 whole entry, looked up): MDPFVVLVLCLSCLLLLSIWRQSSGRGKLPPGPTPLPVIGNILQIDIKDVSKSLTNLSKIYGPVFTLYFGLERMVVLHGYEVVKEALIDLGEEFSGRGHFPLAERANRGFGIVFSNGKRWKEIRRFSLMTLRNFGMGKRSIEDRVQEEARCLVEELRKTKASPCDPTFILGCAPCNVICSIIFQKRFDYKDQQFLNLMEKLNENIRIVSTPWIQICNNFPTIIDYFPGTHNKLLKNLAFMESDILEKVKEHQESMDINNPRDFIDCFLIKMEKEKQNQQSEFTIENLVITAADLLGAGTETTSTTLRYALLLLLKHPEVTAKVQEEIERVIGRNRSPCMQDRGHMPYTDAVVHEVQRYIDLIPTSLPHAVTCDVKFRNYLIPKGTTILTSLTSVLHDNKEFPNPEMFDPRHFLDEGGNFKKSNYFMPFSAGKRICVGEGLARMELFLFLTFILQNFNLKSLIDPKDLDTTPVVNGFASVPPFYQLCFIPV
CYP2C9 activ: human CYP2C9 activators, primary screen, biochemical, luminescence; Cytochrome P450 2C9 (Homo sapiens), P11712; recombinant CYP2C9, luciferin-H conversion; stronger effect = higher value; factor 1 = untreated enzyme, 0 = blocked; activation factor at 5 µM; hit rate 1.4% among 96,000;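 active = activation factor of 2 or more for CYP2C9 at a 5 µM dose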;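 note: 0 = sulfaphenazole-blocked wells and 1 = vehicle-only wells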
CYP2C19 act: human CYP2C19 activators, primary screen, biochemical, luminescence; Cytochrome P450 2C19 (Homo sapiens), P33261; AID 1025, 2008; recombinant CYP2C19, luciferin-H EGE luminescence; stronger effect = higher value; 0 = fully inhibited enzyme, 1 = untreated enzyme; activation factor at 5 µM; 96,000 tested, under 10 active;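 active = activation factor of at least 2 at 5 µM in the primary screen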;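 note: 0 = wells with 2.5 mM tranylcypromine and 1 = vehicle-only wells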
CYP2C9 inh: blockers of cytochrome P450 2C9 activity – biochemical, luminescence, ADME assay, primary screen; AID 777, 2007; hit rate 20% among 96,000; inhibition, % at 5 µM; CYP2C9 Supersomes, luciferin-H conversion; P11712;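 active = blocking of liver enzyme CYP2C9 beyond about 50% at 5 µM, limit read from the data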
* marks the source's active call; other numbers are inactive results. An excerpt weighted towards active compounds, which were near 31% of everything screened.

SMILES	CYP2C19 inhib	CYP2C9 activ	CYP2C19 act	CYP2C9 inh
O=C(CN(Cc1cccs1)C(=O)CN1C(=O)COc2ccccc21)NCc1ccco1	12	0.9	0.9	13
COc1cc(-c2nc(-c3ccccc3)c(-c3cccs3)[nH]2)cc(OC)c1OC	33	0.5	0.7	49
c1ccc(Cn2nnnc2C(c2ccncc2)N2CCOCC2)cc1 (stereo not drawn)	37	0.8	0.6	22
O=C(Nc1ccc(Cc2ccc(NC(=O)C3CC3)c(O)c2)cc1O)C1CC1	13	0.3	0.9	70*
CC(=O)c1cccc(NC(=O)CN(c2ccc(C)cc2)S(=O)(=O)c2cccc3nonc23)c1	46	0.3	0.5	72*
Cc1ccc(C2(C)NC(=O)N(CCOc3ccccc3)C2=O)cc1 (stereo not drawn)	77*	1	0.2	-2
CCOC(=O)c1sc(NS(=O)(=O)c2ccccc2)nc1C	28	0.2	0.7	81*
CCCN1C/C(=C/c2cccc([N+](=O)[O-])c2)C(=O)/C(=C/c2cccc([N+](=O)[O-])c2)C1	61*	0.6	0.4	44
CCOC(=O)CC(=O)CSc1nc(-c2cccnc2)ccc1C#N	30	0.7	0.7	34
Cc1nc(NNC(=O)c2ccc(Cl)cc2Cl)cc(-c2ccccc2)n1	-8	0.5	1.1	51*
CCOC(=O)C(C(C)=O)C(c1ccc(OC)cc1)C(C(C)=O)C(=O)OCC (stereo not drawn)	-8	1.2	1.1	-18
O=C(Nc1ccc(Cl)cc1)c1ccc2c(c1)OCO2	32	1	0.7	-2
COCCCNC(=O)CN(c1ccc(Cl)c(Cl)c1)S(C)(=O)=O	30	1	0.7	-3
CCCOc1ccc(-c2nnn(CC(=O)c3c[nH]c4ccccc34)n2)cc1	-9	0.7	1.1	27
O=C(NCCOCC(F)(F)C(F)F)c1cc(F)c(F)cc1Cl	38	0.9	0.6	15
O=C(CN1C(=O)c2ccccc2S1(=O)=O)Nc1ccc(S(=O)(=O)N2CCCCCC2)cc1	50*	0.1	0.5	87*
CCOC(=O)c1c(NC(=O)CC)sc(C(C)=O)c1C	69*	0.2	0.3	77*
CCCn1c(=O)[nH]c2ccccc21	-6	1.3	1.1	-33
COc1ccc(N=C2SC(CC(=O)Nc3ccc(OC)cc3OC)C(=O)N2C)cc1 (stereo not drawn)	49	0.5	0.5	52*
Cn1c(C(=O)N2CCOCC2)cnc1Sc1ncc(C(F)(F)F)cc1Cl	8	0.8	0.9	21
Cc1ccc(N(CC(=O)Nc2ccccc2C(=O)NCc2ccco2)S(=O)(=O)c2ccccc2)cc1C	92*	0	0.1	98*
Cc1ccc2c(c1)N(CCC(=O)NCCN1CCOCC1)C(=O)CO2	-5	1	1.1	0
CCSc1nnc(NC(=O)CSc2nc3c(cc2C#N)CCCC3)s1	18	0.5	0.8	51*
Cc1ccc(N(CC(=O)NC2CCCC2)C(=O)c2c(C)noc2C)cc1C	18	0.7	0.8	29
COc1ccc(S(=O)(=O)NCCC(C)C)cc1C	85*	1.9	0.2	-87
SMILES	CYP2C19 inhib	CYP2C9 activ	CYP2C19 act	CYP2C9 inh
CC(C)C(OC(=O)c1cc2sccc2n1C)C(=O)NCC1CCCO1 (stereo not drawn)	56*	0.6	0.4	43
COc1ccc(C(=O)/C=C(\C)Nc2ccc(NC(C)=O)cc2)cc1	15	0.8	0.9	17
CS(=O)(=O)N1CCN(c2ccccc2NC(=O)CSc2ccc(Cl)cc2)CC1	78*	0.1	0.2	87*
Cc1cc(NC(=O)CSc2ccccc2)no1	51*	0.6	0.5	38
CN1CCN(C(=O)CSc2nc(-c3cccs3)ccc2C#N)CC1	12	0.6	0.9	37
CC(=O)Nc1ccc(S(=O)(=O)NC(C(=O)O)C2=CCC=CC2)cc1 (stereo not drawn)	-7	1.1	1.1	-6
COc1ccc(NC2=Nc3ccccc3CC2)cc1	22	0.9	0.8	6
COc1ccccc1NC(=O)Cn1ncc2c1-c1ccccc1OC2	37	0.7	0.6	34
COc1ccc(/C=N/n2c(N)c(S(=O)(=O)c3cccs3)c3nc4ccccc4nc32)cc1OC	1	0.2	1	77*
O=C(Nc1nc(-c2ccccc2)cs1)C1CCCCN1S(=O)(=O)c1ccc(Cl)cc1 (stereo not drawn)	30	0.1	0.7	95*
O=C(CCCc1nc(-c2ccccc2Cl)no1)NCc1cccnc1	61*	1	0.4	1
Cc1nnc(SCC(=O)NCc2cccs2)n1-c1ccccc1	47	0.7	0.5	26
Cc1cnn(-c2ccc3nnc(-c4ccc(Br)cc4)n3n2)c1	0	0.9	1	14
COc1ccc(C(=O)NCC(=O)OCC(=O)c2ccc3c(c2)OCCO3)cc1	0	1	1	0
O=C(NC1CCN(C(=S)NCc2ccco2)CC1)C12CC3CC(CC(C3)C1)C2	67*	0.7	0.3	30
Cc1ccc(S(=O)(=O)Nc2cc(-c3nn(C)c(=O)c4ccccc34)ccc2N2CCOCC2)cc1	93*	0.1	0.1	94*
COc1ccc(N/C(N)=N/c2nc(CSc3ccc(Cl)cc3)cc(=O)[nH]2)cc1	66*	0.5	0.3	49
CCCOc1ccc(/C(O)=C2/C(=O)C(=O)N(CCN(CC)CC)C2c2ccncc2)cc1 (stereo not drawn)	6	0.8	0.9	19
Cc1ccc(CNc2ncnc3cc(Cl)ccc23)o1	67*	0.5	0.3	54*
OC1(c2ccccc2)C/C(=N\n2cnnc2)C=C1c1ccccc1 (stereo not drawn)	99*	0	0	95*
CN1C(=O)C2(NCCc3c2[nH]c2ccccc32)c2ccccc21 (stereo not drawn)	81*	0.9	0.2	15
CCCn1c(NCc2ccc3c(c2)OCO3)nc2ccccc21	59*	0.7	0.4	30
O=C(c1cnn2c(C(F)F)cc(C3CC3)nc12)N1CCc2ccccc2C1	74*	1.7	0.3	-71
O=S(=O)(Cc1ccccc1)N1CCN(Cc2ccc3c(c2)OCO3)CC1	91*	0.5	0.1	54*
CN1C2CCC1CC(OC(=O)c1c[nH]c3ccccc13)C2 (stereo not drawn)	10	0.8	0.9	17
SMILES	CYP2C19 inhib	CYP2C9 activ	CYP2C19 act	CYP2C9 inh
COc1cc(C)nc(OCCNC(=O)COc2ccc(Cl)cc2C)n1	73*	0.5	0.3	46
Cc1ccccc1C(=O)Oc1ccc(Br)cc1C(=S)N1CCCC1	52*	0.6	0.5	41
COc1ccc(OCCOC(=O)c2ccc(-n3cnnn3)cc2)cc1	32	0.3	0.7	73*
O=C(Oc1ccc(Br)cc1C(=S)N1CCCCC1)c1cc([N+](=O)[O-])cc([N+](=O)[O-])c1	62*	1	0.4	0
c1cc2ccc3ccc(CN4CCOCC4)c4ccc(c1)c2c34	74*	1.5	0.3	-48
O=C(CC1(C(F)(F)F)OCCO1)Nc1ccc2c(c1)OCO2	94*	0.9	0.1	8
